The text below walks through data of PubChem BioAssay (Tox21).

Test [1] is described as follows: qHTS RealTime-Glo MT Cell Viability Assay in HEK293 cells - 16 hour (AID 1224872). Note: nearly all actives have a fitted effect of over 50% in size. Note: potency is the fitted concentration of half-maximal effect. The procedure, abridged: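 Cells + reagent dispensed (600 cells/well, HEK293) → 5 h at 37 C/5% CO2 → 23 nL compound in DMSO pinned → 40 h at 37 C → luminescence read at 0, 8, 16, 24, 32, 40 h.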
A general note: In qHTS, concentration-response curves come from the screen itself.

A short description of test [2]: qHTS RealTime-Glo MT Cell Viability Assay in HepG2 cells - 8 hour (AID 1224873). Note: nearly all actives have a fitted effect of over 55% in size. The procedure, abridged:
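HepG2 cells (600/well) mixed with RealTime-Glo MT reagent, settled 5 h at 37 C/5% CO2 before compound addition. Nonlytic NanoLuc luminescence from viable-cell prosubstrate reduction read repeatedly during 40 h treatment at 37 C.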

The nature of test [3]: qHTS RealTime-Glo MT Cell Viability Assay in HEK293 cells - 40 hour (AID 1224874). Note: nearly all actives have a fitted effect of over 50% in size. Note: potency is the fitted concentration of half-maximal effect. To be noted: RealTime-Glo luminescence; max response: stronger effect = lower value. An outline of the steps:
(§1)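 Kinetic, non-lysing viability readout. Seed HEK293 (600/well) with reagent, incubate 5 h at 37 C/5% CO2, pin 23 nL compound in DMSO, incubate at 37 C, read luminescence at 0, 8, 16, 24, 32, 40 h.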

A short description of test [4]: A CellTox Green Cytotoxicity Assay to monitor cytotoxicity in HepG2 cells - 16 hour (AID 1224876). Note: nearly all actives have a fitted effect of over 45% in size. Note: potency is the fitted concentration of half-maximal effect. The procedure, abridged:
(§2)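 Cytotoxicity was tracked as dead-cell DNA fluorescence in HepG2 cells treated with test compounds at 37 C; each time-point value comes from one kinetic series spanning 0, 8, 16, 24, 32 and 40 h.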

A short description of test [5]: A CellTox Green Cytotoxicity Assay to monitor cytotoxicity in HepG2 cells - 24 hour (AID 1224878). Note: nearly all actives have a fitted effect of over 45% in size. Note: potency is the fitted concentration of half-maximal effect. An outline of the steps:
as §2

Test [6] is described as follows: A CellTox Green Cytotoxicity Assay to monitor cytotoxicity in HepG2 cells - 40 hour (AID 1224879). Note: nearly all actives have a fitted effect of over 40% in size. Note: potency is the fitted concentration of half-maximal effect. An outline of the steps:
as §2

Test [7] in a line: qHTS RealTime-Glo MT Cell Viability Assay in HEK293 cells - 0 hour (AID 1224880). Note: top concentration of the series differs between compounds; nearly all actives have a fitted effect of over 45% in size. An outline of the steps: as §1
A short description of test [8]: A CellTox Green Cytotoxicity Assay to monitor cytotoxicity in HEK293 cells - 32 hour (AID 1224881). Note: nearly all actives have a fitted effect of over 40% in size. Note: potency is the fitted concentration of half-maximal effect. The procedure, abridged:
(§3)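 Real-time, in one plate: 600 HEK293 cells/well with dead-cell DNA dye, pinned compound after 5 h, 37 C incubation over 40 h; viable cells give no appreciable fluorescence.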

The nature of test [9]: qHTS RealTime-Glo MT Cell Viability Assay in HepG2 cells - 32 hour (AID 1224877). Note: nearly all actives have a fitted effect of over 55% in size. Note: potency is the fitted concentration of half-maximal effect. An outline of the steps:
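Real-time, nonlytic viability: 600 HepG2 cells/well mixed with NanoLuc enzyme plus prosubstrate; 5 h settle, compound (DMSO) added by pintool; luminescence monitored over 40 h at 37 C.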

Test [10] can be described thus: A CellTox Green Cytotoxicity Assay to monitor cytotoxicity in HEK293 cells - 24 hour (AID 1224875). Note: nearly all actives have a fitted effect of over 45% in size. Note: potency is the fitted concentration of half-maximal effect. An outline of the steps: as §3

Each structure is given as a SMILES string. Results filed as inconclusive are left out. A number with no mark means an inactive call. Activity calls are given as the source filed them. Calls come from the whole dose curve; as a rule, active = well fitted curve in the direction sought with a large enough effect in the repeat runs; inconclusive = weak or mixed curves; inactive = no such curve, though single readings can be large; an effect the other way counts as inactive or inconclusive.
% is set by controls: 0 for no effect and ±100 for the full control effect.

With `C=CCCCCCCC=C`, the Potency result in test [1], in [2], in [4], in test [5], in test [6] and in [7] was “inactive” throughout. The Potency entry in [8] is “inactive”. For the same molecule, the max response in [3] was 0.211%.
On to `CCCCCCCCCC(=O)N(C)C`, for which the Potency result in test [1], in [2], in [4], in test [5], in test [6] and in test [7] was “inactive” each time. Further, in test [3], the max response was -15.6%.
As for `O=C(O)c1cccc(Cl)n1`, the Potency result in [1], in test [2], in test [4], in [9], in test [5] and in test [7] was “inactive” each time. In addition, the max response in test [3] is 7.12%.
Consider `C[Si](C)O[Si](C)C`, for which the Potency entry in test [1], in [2], in test [9], in test [5], in test [6] and in test [7] was “inactive” each time. The Potency result in test [8] was “inactive”. Further, in test [3], the max response is -8.35%.
With `COc1cc(C=C2CCC/C(=C\c3ccc(O)c(OC)c3)C2=O)ccc1O`, the Potency in [1] is 21.3 µM (active); in test [3], 21.3 µM (active); in test [9], 23.9 µM (active); in test [5], 23.9 µM (active); in test [6], 21.3 µM (active). Also, the Potency entry in [2] and in [8] was “inactive” throughout.
Regarding `Nc1ncnc2c1ncn2[C@@H]1O[C@H](COP(=O)(O)O)[C@@H](O)[C@H]1O`, the Potency result in [1], in test [10], in test [4], in test [9], in test [5] and in [6] was “inactive” each time. The Potency result in test [7] and in test [8] was “inactive” throughout. Also, the max response in test [3] was 3.96%.
Take `O=C1NC2CCCCN2C12CCN(CCCN1c3ccccc3CCc3ccc(Cl)cc31)CC2` (centres undefined): the Potency in test [1] is 8.49 µM (active); in test [3] it was 8.49 µM (active); in test [10] it was 19 µM (active); in test [4], 23.9 µM (active); in test [9] it was 23.9 µM (active); in test [5] it was 23.9 µM (active). The Potency in test [6] is 23.9 µM (active); in test [8], 21.3 µM (active). Also, the Potency entry in [7] is “inactive”.
With `CC(=O)Oc1ccc(C2(c3ccc(OC(C)=O)cc3)Oc3ccccc3NC2=O)cc1`, the Potency entry in test [1], in test [2], in test [10], in test [4], in test [9] and in test [7] was “inactive” throughout. Further, the Potency entry in [8] was “inactive”.
In the case of `CC(C)(C)CC(C)(C)c1ccccc1O`, the Potency is 39.1 µM (active) in test [1]; 39.1 µM (active) in test [10]; 27.7 µM (active) in test [5]; 34.9 µM (active) in [6]; 43.9 µM (active) in test [8]. Moreover, the Potency result in [2] and in [7] was “inactive” throughout.
Consider `CCCC(=O)OCC(COC(=O)CCC)OC(=O)CCC`, for which the Potency entry in test [1], in test [2], in test [10], in test [5], in test [6] and in test [7] was “inactive” throughout. In test [8], the Potency result is “inactive”.
On to `COc1cccc(CCc2ccccc2OCC(CN(C)C)OC(=O)CCC(=O)O)c1` (centres undefined), for which the Potency result in test [1], in test [2], in test [10], in [9], in [7] and in [8] was “inactive” throughout. In addition, the Potency in [6] was 26.8 µM (active).
Take `O=Nc1ccc(NO)cc1`: the Potency entry in [1], in test [2], in test [10], in test [4], in test [5] and in [6] was “inactive” each time. For the same molecule, the Potency result in test [7] and in test [8] was “inactive” throughout.
In the case of `S=P(N1CC1)(N1CC1)N1CC1`, the Potency result in [1], in test [2], in [10], in [9], in test [5] and in test [6] was “inactive” each time. Besides, the Potency result in test [7] and in [8] was “inactive” each time.
Take `C=CC(=O)OCCC#N`: the Potency result in test [1], in test [2], in test [10], in test [9], in [5] and in test [6] was “inactive” in each case. Also, the Potency entry in test [7] and in [8] was “inactive” each time.
In the case of `CN(C)CCOC(c1ccccc1)c1ccccc1` (tested in a mixture with another compound), the Potency entry in test [1], in [2], in test [10], in test [4], in test [9] and in test [5] was “inactive” each time. Also, the Potency entry in test [6], in test [7] and in test [8] was “inactive” in each case.
As for `CCCCCCCCCCCCN(CCO)CCO`, the Potency in test [1] is 48.8 µM (active); in [3] it was 38.7 µM (active); in test [10], 54.7 µM (active); in [4], 43.5 µM (active); in test [9] it was 43.5 µM (active); in [5], 24.4 µM (active). Further, the values for the Potency in test [6] and in test [8] were 19.4 µM (active) and 54.7 µM (active), respectively.
Regarding `Cc1c(C)n(Cc2ccccc2)c2ccc(C(=O)OCCN(C)C)cc12`, the Potency entry in test [1], in [2] and in [7] was “inactive” throughout. Besides, the Potency in test [4], in test [9], in test [5] and in test [6] was 23.9 µM (active) in each case.
For `CCCCCCCCCCOCC(O)CN` (centres undefined), the Potency in [1] is 23.9 µM (active); in test [3], 23.9 µM (active); in test [10], 23.9 µM (active); in [4] it was 19 µM (active); in test [9], 15.1 µM (active); in test [5], 15.1 µM (active). Moreover, the Potency in test [6] is 15.1 µM (active); in test [8] it was 26.8 µM (active).
For `COc1ccc2sc(C(=O)Nc3nnn[nH]3)c(OC(C)C)c2c1`, the Potency result in test [1], in [2], in test [4], in test [9], in [5] and in [6] was “inactive” throughout. Besides, the Potency result in test [7] and in test [8] was “inactive” each time.
As to `Cc1ccc2ccc3cccc4ccc1c2c34`, the Potency entry in test [1], in [2], in test [10], in [4], in test [9] and in test [5] was “inactive” throughout. Also, the Potency entry in [6], in test [7] and in test [8] was “inactive” in each case.
On to `C/C=C/c1ccc(OC)c(OC)c1`, for which the Potency entry in [1], in [2], in [10], in [9], in [5] and in [6] was “inactive” each time. Further, the Potency result in test [7] and in test [8] was “inactive” throughout.
